Experimental data published in PubChem BioAssay AID1159580 (chemical genetic matrix, 2015).
Hit rate of the full screen: of about 5,500 compounds, about 2,000 (36%) were called active. About 18% were inconclusive and are not listed. Rule as the data show it: active = normalized growth mostly below about 0.91 (no sharp cut-off); inconclusive = no clear call, values can overlap the other calls; inactive = mostly above about 0.92. Some of the results follow.

Assay: chemical genetic growth profiling, strain panel (AID 1159580);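 also: tested at 20 µM; growth read once vehicle control cultures reached saturation at 30 °C; 1 = growth at the plate median or of vehicle wells; lower values mean less growth of the strain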
Settings: growth OD
[1] = S. cerevisiae deletion strains, locus YDL101C, strain DUN1, stronger effect = lower value
[2] = S. cerevisiae deletion strains, locus YHR030C, strain SLT2, stronger effect = lower value

Measured: normalized growth

N#CC(C#N)=Cc1ccc(-c2ccccc2C(F)(F)F)o1
active: S. cerevisiae deletion strains, locus YLR113W, strain HOG1, stronger effect = lower value 0.758
inactive: S. cerevisiae deletion strains, locus YAR019C, strain CDC15, stronger effect = lower value 0.947 | S. cerevisiae deletion strains, locus YBL105C, strain PKC1, stronger effect = lower value 0.946 | S. cerevisiae deletion strains, locus YBR135W, strain CKS1, stronger effect = lower value 0.947 | S. cerevisiae deletion strains, locus YBR136W, strain MEC1, stronger effect = lower value 0.947 | S. cerevisiae deletion strains, locus YBR160W, strain CDC28, stronger effect = lower value 0.95 | S. cerevisiae deletion strains, locus YDL017W, strain CDC7, stronger effect = lower value 0.947 | S. cerevisiae deletion strains, locus YDL028C, strain MPS1, stronger effect = lower value 0.954 | [1] 0.925 | S. cerevisiae deletion strains, locus YDL108W, strain KIN28, stronger effect = lower value 0.953 | S. cerevisiae deletion strains, locus YDL132W, strain cdc53, stronger effect = lower value 0.947 | S. cerevisiae deletion strains, locus YDL214C, strain PRR2, stronger effect = lower value 0.901 | S. cerevisiae deletion strains, locus YDR052C, strain DBF4, stronger effect = lower value 0.957 | S. cerevisiae deletion strains, locus YDR054C, strain cdc34, stronger effect = lower value 0.94 | S. cerevisiae deletion strains, locus YDR226W, strain ADK1, stronger effect = lower value 0.943 | S. cerevisiae deletion strains, locus YDR477W, strain SNF1, stronger effect = lower value 0.913 | S. cerevisiae deletion strains, locus YER123W, strain YCK3, stronger effect = lower value 0.876 | S. cerevisiae deletion strains, locus YER133W, strain GLC7, stronger effect = lower value 0.925 | S. cerevisiae deletion strains, locus YFL009W, strain cdc4, stronger effect = lower value 0.94 | S. cerevisiae deletion strains, locus YFL029C, strain CAK1, stronger effect = lower value 0.945 | S. cerevisiae deletion strains, locus YFR003C, strain YPI1, stronger effect = lower value 0.944 | S. cerevisiae deletion strains, locus YFR019W, strain FAB1, stronger effect = lower value 0.898 | S. cerevisiae deletion strains, locus YFR028C, strain CDC14, stronger effect = lower value 0.94 | S. cerevisiae deletion strains, locus YGR040W, strain KSS1, stronger effect = lower value 0.903 | S. cerevisiae deletion strains, locus YGR052W, strain FMP48, stronger effect = lower value 0.871 | S. cerevisiae deletion strains, locus YGR092W, strain DBF2, stronger effect = lower value 0.783 | [2] 0.875 | S. cerevisiae deletion strains, locus YHR079C, strain IRE1, stronger effect = lower value 0.905 | S. cerevisiae deletion strains, locus YHR082C, strain KSP1, stronger effect = lower value 0.906 | S. cerevisiae deletion strains, locus YHR205W, strain SCH9, stronger effect = lower value 0.784 | S. cerevisiae deletion strains, locus YIL147C, strain SLN1, stronger effect = lower value 0.948 | S. cerevisiae deletion strains, locus YJL095W, strain BCK1, stronger effect = lower value 0.838 | S. cerevisiae deletion strains, locus YJL128C, strain PBS2, stronger effect = lower value 0.866 | S. cerevisiae deletion strains, locus YJL157C, strain FAR1, stronger effect = lower value 0.907 | S. cerevisiae deletion strains, locus YJR016C, strain ILV3, stronger effect = lower value 0.95 | S. cerevisiae deletion strains, locus YJR066W, strain TOR1 (second series), stronger effect = lower value 0.873 | S. cerevisiae deletion strains, locus YJR066W, strain TOR1, stronger effect = lower value 0.893 | S. cerevisiae deletion strains, locus YKL048C, strain ELM1, stronger effect = lower value 0.899 | S. cerevisiae deletion strains, locus YKL067W, strain YNK1, stronger effect = lower value 0.89 | S. cerevisiae deletion strains, locus YKL101W, strain HSL1, stronger effect = lower value 0.873 | S. cerevisiae deletion strains, locus YKL193C, strain SDS22, stronger effect = lower value 0.942 | S. cerevisiae deletion strains, locus YKL203C, strain TOR2, stronger effect = lower value 0.931 | S. cerevisiae deletion strains, locus YLR133W, strain CKI1, stronger effect = lower value 0.891 | S. cerevisiae deletion strains, locus YLR403W, strain SFP1, stronger effect = lower value 0.848 | S. cerevisiae deletion strains, locus YML070W, strain DAK1, stronger effect = lower value 0.894 | S. cerevisiae deletion strains, locus YMR001C, strain CDC5, stronger effect = lower value 0.94 | S. cerevisiae deletion strains, locus YMR205C, strain PFK2 (second series), stronger effect = lower value 0.899 | S. cerevisiae deletion strains, locus YMR277W, strain FCP1, stronger effect = lower value 0.935 | S. cerevisiae deletion strains, locus YNL006W, strain LST8, stronger effect = lower value 0.949 | S. cerevisiae deletion strains, locus YNL020C, strain ARK1, stronger effect = lower value 0.892 | S. cerevisiae deletion strains, locus YNL161W, strain CBK1, stronger effect = lower value 0.941 | S. cerevisiae deletion strains, locus YNL183C, strain NPR1, stronger effect = lower value 0.864 | S. cerevisiae deletion strains, locus YNL207W, strain RIO2, stronger effect = lower value 0.943 | S. cerevisiae deletion strains, locus YNL222W, strain SSU72, stronger effect = lower value 0.951 | S. cerevisiae deletion strains, locus YNL307C, strain MCK1 (second series), stronger effect = lower value 0.788 | S. cerevisiae deletion strains, locus YOL078W, strain AVO1, stronger effect = lower value 0.939 | S. cerevisiae deletion strains, locus YOL136C, strain PFK27, stronger effect = lower value 0.851 | S. cerevisiae deletion strains, locus YOR061W, strain CKA2, stronger effect = lower value 0.907 | S. cerevisiae deletion strains, locus YOR119C, strain RIO1, stronger effect = lower value 0.964 | S. cerevisiae deletion strains, locus YOR231W, strain MKK1, stronger effect = lower value 0.87 | S. cerevisiae deletion strains, locus YOR329C, strain SCD5, stronger effect = lower value 0.944 | S. cerevisiae deletion strains, locus YPL031C, strain PHO85, stronger effect = lower value 0.895 | S. cerevisiae deletion strains, locus YPL153C, strain RAD53, stronger effect = lower value 0.907 | S. cerevisiae deletion strains, locus YPL204W, strain HRR25, stronger effect = lower value 0.88 | S. cerevisiae deletion strains, locus YPL209C, strain IPL1, stronger effect = lower value 0.947 | S. cerevisiae deletion strains, locus YPL256C, strain CLN2, stronger effect = lower value 0.929 | S. cerevisiae deletion strains, locus YPR025C, strain CCL1, stronger effect = lower value 0.948 | S. cerevisiae deletion strains, locus YPR106W, strain ISR1, stronger effect = lower value 0.938 | S. cerevisiae deletion strains, locus YPR111W, strain DBF20, stronger effect = lower value 0.916 | S. cerevisiae deletion strains, strain NNK1, stronger effect = lower value 0.922 | S. cerevisiae deletion strains, strain TSCII, stronger effect = lower value 0.935

N#CC(C#N)=Cc1ccc(-c2cc(C(F)(F)F)ccc2Cl)o1
inactive: S. cerevisiae deletion strains, locus YAL013W, strain DEP1, stronger effect = lower value 1.01 | S. cerevisiae deletion strains, locus YBR229C, strain ROT2, stronger effect = lower value 1.01 | [1] 1.03 | S. cerevisiae deletion strains, locus YDR150W, strain NUM1, stronger effect = lower value 0.993 | S. cerevisiae deletion strains, locus YEL061C, strain CIN8, stronger effect = lower value 0.997 | S. cerevisiae deletion strains, locus YGR078C, strain PAC10, stronger effect = lower value 1.01 | [2] 0.819 | S. cerevisiae deletion strains, locus YHR087W, strain rtc3, stronger effect = lower value 1.02 | S. cerevisiae deletion strains, locus YJL187C, strain SWE1, stronger effect = lower value 0.997 | S. cerevisiae deletion strains, locus YJR043C, strain POL32, stronger effect = lower value 0.989 | S. cerevisiae deletion strains, locus YJR075W, strain HOC1, stronger effect = lower value 0.987 | S. cerevisiae deletion strains, locus YLR039C, strain RIC1, stronger effect = lower value 0.844 | S. cerevisiae deletion strains, locus YLR058C, strain SHM2 (second series), stronger effect = lower value 0.99 | S. cerevisiae deletion strains, locus YLR085C, strain ARP6, stronger effect = lower value 0.797 | S. cerevisiae deletion strains, locus YLR262C, strain YPT6, stronger effect = lower value 0.913 | S. cerevisiae deletion strains, locus YML094W, strain GIM5, stronger effect = lower value 1.08 | S. cerevisiae deletion strains, locus YMR219W, strain ESC1, stronger effect = lower value 0.996 | S. cerevisiae deletion strains, locus YMR263W, strain SAP30, stronger effect = lower value 0.97 | S. cerevisiae deletion strains, locus YMR307W, strain GAS1, stronger effect = lower value 0.786 | S. cerevisiae deletion strains, locus YNL153C, strain GIM3, stronger effect = lower value 1.02 | S. cerevisiae deletion strains, locus YNL298W, strain CLA4 (second series), stronger effect = lower value 0.923 | S. cerevisiae deletion strains, locus YNL322C, strain KRE1, stronger effect = lower value 0.986 | S. cerevisiae deletion strains, locus YNR030W, strain Alg12, stronger effect = lower value 0.962 | S. cerevisiae deletion strains, locus YPL055C, strain LGE1, stronger effect = lower value 1.01 | S. cerevisiae deletion strains, locus YPL241C, strain CIN2, stronger effect = lower value 0.899 | S. cerevisiae deletion strains, locus YPR135W, strain CTF4, stronger effect = lower value 0.944 | S. cerevisiae strains, strain wild type, stronger effect = lower value 0.959
